Screening data deposited in PubChem by Sanford-Burnham Center for Chemical Genomics.
aDG glyco up: increases alpha dystroglycan glycosylation. Pro5-aDG cells, alpha-DG glycosylation AlphaScreen (IIH6); 0% Pro5, 100% B10-LARGE cell signal. activation, % at 10 µM. 360,000 tested, 0.22% active. AID 624168;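 active = activation of at least 8% versus controls, or a plate z-score of at least 8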;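 note: Pro5 are CHO cells carrying HIG-tagged alpha-DG that lacks glycosylation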
NadD block: inhibitors of Staphylococcus aureus NadD | 360,000 tested, 0.78% active | inhibition, % at 20 µM | purified NadD enzyme, colorimetric absorbance read-out; in the data active = inhibition above about 26%
H9c2 TAG inh: reduces triacylglycerol accumulation in H9c2 cells; inhibition, % at 12.5 µM; Nile Red lipid (TAG) fluorescence; cells loaded with 200 µM oleic acid; AID 651582; 230,000 tested, 0.66% active;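 active = pattern-corrected inhibition of lipid staining of at least 50% with the nuclear-stain viability signal not falling by more than 50%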;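 note: 0% = DMSO wells and 100% = triacsin C control wells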
MPTP inh: blocks calcium-induced mitochondrial swelling; isolated mouse mitochondria, Ca2+ swelling absorbance, 30 min; inhibition, % at 10 µM; 360,000 tested, 1.4% active; AID 602449;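 active = inhibition of 50% or more, scaled per plate between neutral and stimulator controls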;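 note: 0% = DMSO wells given calcium and 100% = 1 mM EGTA wells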
TAG conf: confirmation of triacylglycerol accumulation inhibitors; shares compounds with H9c2 TAG inh; 990 tested, 71% active; inhibition, % at 12.5 µM; H9c2 lipid accumulation, Nile Red fluorescence; cells loaded with 200 µM oleic acid;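 active = mean inhibition across replicates of 40% or more; inactive = mean inhibition below 40%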;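 note: plate controls were DMSO only wells for no effect and Triacsin C treated wells for full effect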
The depositor's hits bear a star; . = not tested or not shown. This is a sample that favours compounds with a hit; in the whole collection about 2.7% have one here.

SMILES	aDG glyco up	NadD block	H9c2 TAG inh	MPTP inh	TAG conf
CCO[C@@H]1OC(C(=O)NCc2nc3ccccc3[nH]2)=C[C@H](c2cn(C(C)=O)c3ccccc23)[C@H]1CCCO	2	4	53*	0	28
COc1ccccc1-c1nnc(NC(=O)c2ccc(S(=O)(=O)N(C)C)cc2)o1	0	12	0	-2	.
CCC(C)(C)NC(=O)C(c1ccc(F)cc1)N(CCOC)C(=O)CCC(=O)Nc1nccs1 (configuration not stated)	0	-6	.	0	.
O=C(C[C@H]1C[C@H](C(=O)N2CCOCC2)[C@@]2(CCC3CCCC3)c3[nH]c4ccc(Cl)cc4c3CCN2C1=O)NCC12CC3CC(CC(C3)C1)C2	0	22	69*	-1	63*
CN1CCN(c2ccc([N+](=O)[O-])cc2C(=O)c2ccc(Cl)cc2)CC1	0	2	54*	-2	49*
Cc1cccc(C)c1N=Cc1c(O)n(-c2nccs2)c(=O)c2ccccc12	0	6	.	-1	.
Cc1ccc(S(=O)(=O)N2CCN(c3ncccn3)CC2)cc1C	0	-4	-8	0	.
S=C(NCCCc1ccccc1)Nc1ccccc1	0	2	8	0	.
CCCCCc1cc(=O)oc2c(C(CCN3CCN(c4ccccc4)CC3)c3ccc(N(C)C)cc3)c(OC)cc(OC)c12 (configuration not stated)	0	13	73*	2	63*
CNC(=O)/C(C#N)=C/c1ccc(-c2ccccc2[N+](=O)[O-])o1	0	-10	6	-1	.
O=C(C[C@H]1C[C@H](C(=O)N2CCCCC2)[C@@]2(CCc3ccccc3)c3[nH]c4ccc(Cl)cc4c3CCN2C1=O)NCc1cccc(C(F)(F)F)c1	0	28	102*	-1	100*
CCN1C(c2ccc(F)cc2)=CS/C1=C(/C#N)c1nnc2n1-c1ccccc1SC2	0	6	0	0	.
COc1ccccc1NS(=O)(=O)c1cc(NC(=O)/C=C/c2cccs2)ccc1N1CCOCC1	-1	3	54*	1	32
C=CC[C@@H](CC(=O)N(CCO)Cc1ccccc1)C(=O)N[C@H](COC(=O)[C@@H](CC=C)Cc1ccc(F)cc1)Cc1ccccc1	1	-5	59*	2	68*
N#Cc1cn(-c2ccccc2)nc1-c1ccc2c(c1)OCCO2	0	4	59*	4	11
CCCCOc1ccccc1C1CC(=O)NC2=C1C(=O)CCC2 (configuration not stated)	0	1	71*	2	66*
CCOC(=O)Nc1nc(C)c(C(=O)c2ccc(Cl)cc2)s1	0	-4	20	2	.
CC(=O)OC[C@@H]1CN(Cc2ccccc2)C[C@H](n2cnc3c(N4CCOCC4)ncnc32)O1	0	4	6	0	.
COc1ccc2nc(/C(C#N)=C\c3ccc(C(=O)O)cc3)[nH]c2c1	0	2	9	1	.
CN(C)S(=O)(=O)c1ccc(C(=O)Nc2nc(-c3ccccc3)c(C(=O)c3ccccc3)s2)cc1	0	24	.	8	.
Cn1nnnc1Sc1ncnc2scc(-c3ccc(-c4ccccc4)cc3)c12	1	1	59*	1	36
O=C1Nc2ccc(Br)cc2/C1=N\N=C\C1=C(N2CCOCC2)C(=C/c2ccccc2)/CC1	-1	12	84*	13	136*
CCC(C(=O)NC1CCCC1)n1c(-c2ccnc3ccccc23)nc2ccccc21 (configuration not stated)	0	.	.	4	.
C=C1c2cccc(OC)c2O[C@H](C(=O)OCC)[C@@H]1CC(CC)CCCC (some centres not stated)	0	17	7	-1	.
Cc1cc(NC(=O)c2ccccc2F)n(-c2nc3ccccc3[nH]2)n1	0	4	64*	2	57*
SMILES	aDG glyco up	NadD block	H9c2 TAG inh	MPTP inh	TAG conf
COc1cccc(-c2cc(C(=O)Nc3ccc(N(C)C(C)=O)cc3)c3cc(Br)ccc3n2)c1	0	11	50*	11	57*
Cc1cccc(N2C(S)=C(C#N)C(=O)NC2c2ccco2)c1 (configuration not stated)	0	-1	-5	0	.
COc1cccc(/C=N/NC(=O)CSc2cccc3cccnc23)c1	0	-2	61*	2	56*
Cc1cc2c(cc1C)CSC(c1ccccc1O)SC2	0	-4	54*	6	23
CC(C)C[C@H]1CNC(=S)N1C[C@H]1CCCN1C[C@H](Cc1ccc(O)cc1)N1C[C@H](CC(C)C)N(CC2CCCCCC2)C1=S	0	24	.	1	.
COc1ccc([C@H]2CC(=O)C=C(c3ccc(OC)cc3OC)C2)cc1	0	-12	52*	0	81*
COC(=O)[C@@]1(Cc2ccc(F)cc2)[C@H]2c3cc(C(=O)N4CCCC4)n(CCCNc4ncc(C(F)(F)F)cc4Cl)c3C[C@H]2CN1C(=O)c1ccccc1	2	19	78*	0	98*
O=C(C[C@@H]1CC[C@H](NC(=O)c2ccc3c(c2)OCO3)[C@@H](CO)O1)NCc1ccc(F)cc1	0	.	.	-1	.
Cc1ccc(-n2c(=O)[nH]c3cc(C(=O)NC4CCN(Cc5ccccc5)CC4)ccc3c2=O)cc1	0	-10	75*	1	28
CC(C)c1cccc(C(C)C)c1OC(=O)[C@H]1OC(c2ccc(Br)cc2)=C[C@@H]1c1ccc(Br)cc1	0	13	59*	8	23
Cc1ccc(OCC(=O)Nc2ccc(S(=O)(=O)N3CCOCC3)cc2)c(Br)c1	0	-4	-15	0	.
COc1ccccc1NC(=O)Nc1nc(C(N)C2CCCCC2)cs1 (configuration not stated)	1	3	52*	2	33
C=CCC[C@@H](Cc1ccc(F)cc1)C(=O)OC[C@@H](NC(=O)[C@@H](CC=C)CC(=O)N[C@H](CO)Cc1ccccc1)C(C)(C)C	0	-7	62*	-1	66*
O=C(O)CN1C(=O)/C(=C\c2cccc(OCc3ccccc3F)c2)SC1=S	0	0	.	2	.
CSc1ccccc1NC(=O)Nc1cccc2ccccc12	0	-2	.	1	.
CC(C)(C)NC(=O)C[C@H]1C[C@H](C(=O)N2CCCCC2)[C@@]2(CCc3ccccc3)c3[nH]c4ccc(Cl)cc4c3CCN2C1=O	0	4	62*	2	45*
O=C1NC(Cc2ccc(O)cc2)c2nc3ccc(Cl)cc3c(=O)n2-c2cc3ccccc3cc21 (configuration not stated)	0	18	64*	0	60*
O=[N+]([O-])c1ccccc1Nc1c2ccccc2nc2ccccc12	0	7	-4	2	.
